In PubChem BioAssay (NCI):
About 83,000 compounds went through this panel and 20% of them were active in at least one assay; those are over-represented in the sample as a whole.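 Activity criterion: percent growth below 10, measured after cells in 96-well plates were exposed to a single compound concentration for 48 hours.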 Activity calls are given as the source filed them.

How the values were obtained:
Experiment in all cases: NCI-60 one-dose screen, 48 h (100 = growth as untreated, 0 = no growth, -100 = all killed)
Conditions in all cases: 10 µM unless noted
NCI-H23 lung = system: NCI-H23 lung
NCI-H226 lung = system: NCI-H226 lung
NCI-H322M lung = system: NCI-H322M lung
HOP-62 NSCLC = system: HOP-62 NSCLC
HOP-92 NSCLC = system: HOP-92 NSCLC
NCI-H522 lung = system: NCI-H522 lung
A549/ATCC NSCLC = system: A549/ATCC NSCLC
786-0 renal = system: 786-0 renal
NCI-H460 lung = system: NCI-H460 lung
COLO 205 colon = system: COLO 205 colon

Measured: growth

CS(=O)(=O)c1ccc(-c2nn(-c3ccccc3)cc2/C=N/NC(=O)c2ccncc2)cc1
inactive: NCI-H23 lung 97.5% | NCI-H226 lung 110% | NCI-H322M lung 96.9% | HOP-62 NSCLC 105% | HOP-92 NSCLC 96.3% | NCI-H522 lung 84.7% | A549/ATCC NSCLC 102% | 786-0 renal 82.6%

CCCCCCNC(=O)Oc1ccc(/C(=C(\C)c2ccc(OC)cc2)c2ccc(OCCN(C)C)cc2)cc1
inactive: NCI-H23 lung 84.4% | NCI-H226 lung 105% | NCI-H322M lung 89% | HOP-62 NSCLC 89.8% | NCI-H460 lung 67.6% | NCI-H522 lung 98% | A549/ATCC NSCLC 74.7% | 786-0 renal 62.3% | COLO 205 colon 90.4%

CCOc1ccc2nc(NC(=O)Nc3ccccc3C)sc2c1
inactive: NCI-H23 lung 76.4% | NCI-H226 lung 38.3% | NCI-H322M lung 87% | HOP-62 NSCLC 49% | NCI-H460 lung 42.4% | NCI-H522 lung 32.7% | A549/ATCC NSCLC 54.7% | 786-0 renal 64.9% | COLO 205 colon 49.9%

CN1CCN(Cc2ccc(NC(=O)c3cncc(C#Cc4cnc5ccc(NC6CCOCC6)nn45)c3)cc2C(F)(F)F)CC1
active: NCI-H23 lung -52.9% | NCI-H226 lung -53.1% | NCI-H322M lung -20% | HOP-62 NSCLC -0.603% | NCI-H460 lung -81.4% | NCI-H522 lung -68.5% | 786-0 renal -88.3% | COLO 205 colon -90.6%

CC[C@]12C=CCN3CC[C@]4(C(=C(C(=O)OC)C1)Nc1cc5c(cc14)[C@@H]1[C@H](O5)[C@@H](O)[C@@]4(CC)CC(C(=O)OC)=C5Nc6cc(OC)ccc6[C@@]56CCN1[C@@H]46)[C@@H]32
active: NCI-H23 lung -44.5% | NCI-H226 lung -1.39% | NCI-H460 lung 5.78% | NCI-H522 lung -11.8% | 786-0 renal -9.86% | COLO 205 colon -29.2%
inactive: NCI-H322M lung 15% | HOP-62 NSCLC 24.1% | A549/ATCC NSCLC 20%

O=C(Nc1cccc(Cl)c1)Nc1nc2ccc([N+](=O)[O-])cc2s1
inactive: A549/ATCC NSCLC 10%
active: NCI-H23 lung -20.9% | NCI-H226 lung -7.2% | NCI-H322M lung 8.75% | HOP-62 NSCLC -1.84% | NCI-H460 lung 2.75% | NCI-H522 lung 2.99% | 786-0 renal 8.65% | COLO 205 colon -54.2%

Cc1ccc(S(=O)(=O)N/N=C/c2cn(-c3ccc(F)cc3)nc2-c2ccc(S(C)(=O)=O)cc2)cc1
inactive: NCI-H23 lung 104% | NCI-H226 lung 102% | NCI-H322M lung 106% | HOP-62 NSCLC 101% | NCI-H460 lung 108% | NCI-H522 lung 95.3% | A549/ATCC NSCLC 101% | 786-0 renal 100% | COLO 205 colon 107%

O=C(COc1ccc(/C=C2\SC(=O)NC2=O)cc1)Nc1ccc(C(=O)/C=C/c2cc3ccccc3nc2Cl)cc1
inactive: NCI-H23 lung 65.3% | NCI-H226 lung 74.9% | NCI-H322M lung 97.8% | HOP-62 NSCLC 103% | NCI-H460 lung 86% | NCI-H522 lung 65.8% | A549/ATCC NSCLC 78.6% | 786-0 renal 83.6% | COLO 205 colon 96.3%

COc1cc2oc(-c3cccc(NC(=O)c4cc(NC(=O)[C@H](C)NC(=O)OC(C)(C)C)ccc4C)c3)cc(=O)c2c(OC)c1OC
inactive: NCI-H23 lung 63.8% | NCI-H226 lung 80.6% | NCI-H322M lung 86.2% | HOP-62 NSCLC 84.5% | NCI-H460 lung 61.5% | NCI-H522 lung 72.2% | A549/ATCC NSCLC 80.5% | 786-0 renal 77.5% | COLO 205 colon 67.7%

NS(=O)(=O)c1ccc(Nc2nc(N/N=C/c3ccc([N+](=O)[O-])cc3)nc(Nc3ccccc3)n2)cc1
inactive: NCI-H23 lung 12.2% | NCI-H226 lung 59.6% | NCI-H322M lung 39.5% | NCI-H522 lung 48.3% | A549/ATCC NSCLC 96.9% | 786-0 renal 10.4% | COLO 205 colon 23.1%
active: HOP-62 NSCLC 9.49% | NCI-H460 lung 1.55%

O=C1/C(=C/c2ccccc2[N+](=O)[O-])Oc2ccc(O)cc21
inactive: NCI-H23 lung 43.7% | NCI-H226 lung 78.6% | NCI-H322M lung 79.8% | HOP-62 NSCLC 78.3% | NCI-H460 lung 72.3% | A549/ATCC NSCLC 84.8% | 786-0 renal 46.3% | COLO 205 colon 20.2%
active: NCI-H522 lung -5.14%

N#C/C(=C\c1ccc(-c2ccc(F)cc2)o1)C(=O)Nc1ncc(Cc2ccc(Cl)cc2Cl)s1
inactive: NCI-H226 lung 69.3% | NCI-H322M lung 13.8% | COLO 205 colon 66.8%
active: NCI-H23 lung -37.2% | HOP-62 NSCLC -34.7% | NCI-H460 lung -74.2% | NCI-H522 lung -8.78% | A549/ATCC NSCLC -48% | 786-0 renal -28.3%

Oc1ccc(CSc2nnc(-c3ccccc3)o2)c2cccnc12
active: NCI-H460 lung 2.23%
inactive: NCI-H23 lung 27.8% | NCI-H226 lung 51.2% | NCI-H322M lung 25.7% | HOP-62 NSCLC 13.8% | NCI-H522 lung 22.6% | A549/ATCC NSCLC 17.6% | 786-0 renal 24.5% | COLO 205 colon 98.9%

Cc1ccc(NC(=O)c2ccc(CN3CCN(C)CC3)c(C(F)(F)F)c2)cc1Oc1ccc(-c2[nH]nc3ncnc(N)c23)cc1
inactive: NCI-H23 lung 90.1% | NCI-H226 lung 78.4% | NCI-H322M lung 96.2% | HOP-62 NSCLC 99.4% | NCI-H460 lung 93.5% | NCI-H522 lung 84.9% | A549/ATCC NSCLC 78.6% | 786-0 renal 70.9% | COLO 205 colon 52.5%
